High-throughput results (PubChem BioAssay)
AmpC inh detg: blocks E. coli AmpC beta-lactamase in detergent assay; P00811; AmpC hydrolysis of nitrocefin, absorbance 480 nm, 0.01% Triton; Potency, µM (doses to about 114 µM), without a hit: at the highest dose activity change, negative = inhibition, actives largely listed as inhibitors; hit rate 0.041% among 370,000; AID 485294;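 also: 0% = no-compound wells and -100% = no-enzyme wells; nearly all actives have a fitted effect of over 25% in size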
Target sequence (P00811 whole entry, looked up): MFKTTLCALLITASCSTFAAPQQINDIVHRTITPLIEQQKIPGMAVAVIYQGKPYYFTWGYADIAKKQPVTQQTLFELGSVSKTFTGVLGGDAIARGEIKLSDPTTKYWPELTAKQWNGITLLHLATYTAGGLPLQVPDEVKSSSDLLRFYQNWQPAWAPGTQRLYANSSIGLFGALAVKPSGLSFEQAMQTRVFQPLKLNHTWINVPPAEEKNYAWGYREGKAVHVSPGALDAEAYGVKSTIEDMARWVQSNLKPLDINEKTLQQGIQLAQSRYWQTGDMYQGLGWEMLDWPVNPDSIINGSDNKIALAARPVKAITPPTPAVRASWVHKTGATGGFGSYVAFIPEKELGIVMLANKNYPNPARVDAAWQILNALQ
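20 mM phosphate pH 7.0 + 0.01% (detergent screen) or 0.0001% Triton X-100; 5.3 nM AmpC reagent; cpd preinc 15 min RT; nitrocefin (800 uM stock) to start; A480 q20 s × 4 min; Activity was normalised to no-enzyme and no-compound control wells.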
AMA1-RON2 inh: AMA1-RON2 (P. falciparum) interaction inhibition; AlphaScreen AMA1-biotinylated RON2 peptide binding; Potency, µM (doses to about 58.2 µM), without a hit: at the highest dose activity change, negative = inhibition, hits mostly inhibitors; hit rate 0.2% among 360,000; AID 720542;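 also: 0% = vehicle wells and -100% = peptide control; nearly all actives have a fitted effect of over 45% in size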
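AMA1 (3D7) with his tag at 25 nM final met compounds first, then biotinylated RON2 peptide at 25 nM; detection used donor plus acceptor beads, 10 µg/mL apiece, read by AlphaScreen after 30 min at room temperature.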
AmpC no deterg: blocks E. coli AmpC beta-lactamase in detergent-free assay; AmpC nitrocefin hydrolysis, absorbance 480 nm, 0.0001% Triton; P00811; hit rate 0.52% among 330,000; Potency, µM (titrated, usually from 57.1 µM), for inactives: at the top dose activity change, negative = inhibition, actives largely listed as inhibitors;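 also: plate controls were no compound for no effect and no enzyme for full effect; nearly all actives have a fitted effect of over 20% in size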
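AmpC (5.3 nM in the dispensed reagent) in 20 mM phosphate pH 7.0 with 0.01% (detergent screen) or 0.0001% Triton X-100 was preincubated with compounds for 15 min at room temperature. Nitrocefin was then added from an 800 uM solution, and hydrolysis was followed at 480 nm.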
SARS PLpro yeast: inhibitors of SARS-CoV papain-like protease in yeast; S. cerevisiae expressing SARS-CoV PLpro, growth rescue; hit rate 0.19% among 330,000; Potency, µM (doses to about 32.9 µM), for inactives: top-dose activity, positive = growth rescue, most hits filed as activators; calls by dose curve; also: 0% is about no effect; nearly all actives have a fitted effect of over 55% in size
VACV Venus inh: inhibitors of vaccinia virus (Venus reporter); Potency, µM (top dose mostly 36.5 µM), without a hit: at the top dose activity change, negative = inhibition, most hits filed as inhibitors; AID 720580; Vaccinia virus Venus reporter expression, fluorescence; hit rate 0.46% among 330,000; calls by dose curve; tested in A549 cells; also: % is scaled to controls: 0 for no effect and ±100 for the full control effect; nearly all actives have a fitted effect of over 30% in size
VACV mCherry inh: vaccinia inhibition (mCherry reporter); Vaccinia virus mCherry reporter infection, fluorescence; Potency, µM (top dose mostly 36.5 µM), for inactives: at the highest dose activity change, negative = inhibition, hits mostly inhibitors; hit rate 0.63% among 310,000; AID 720579; calls by dose curve; tested in A549 cells; also: % is scaled to controls: 0 for no effect and ±100 for the full control effect; nearly all actives have a fitted effect of over 35% in size
* = called active by the depositor; i = inactive; ? = inconclusive; . = no result shown. In the library only some 1.3% were active in any assay of this set; here they are far more common. Unless noted, calls follow the shape of the dose curve; as a rule, active = well fitted curve in the direction sought with a large enough effect; inconclusive = small, poorly fitted or top-dose-only effect, or another doubt; inactive = no such curve, though single readings can be large; an effect the other way counts as inactive or inconclusive. Potency is read from the fitted curve at half-maximal effect.

SMILES | AmpC inh detg | AMA1-RON2 inh | AmpC no deterg | SARS PLpro yeast | VACV Venus inh | VACV mCherry inh
Cc1cc(Cl)ccc1OCC(=O)O | -9.6% | 1.6% | 153.3% | 8.1% | -13.0% | -17.8%
CCN1C(=O)/C(=C/c2ccc(N3CCCC3)cc2)NC1=S | -5.4% | ? | 28.2µM* | -11.3% | 35.8% | -14.2%
Cc1ccc(C(C)CCN2CCOc3ccc(CN4CCOCC4)cc3C2)o1 (stereo not given) | . | . | . | . | -8.0% | i
COC(=O)c1ccc(CSc2nc3scc(-c4cccs4)c3c(=O)[nH]2)o1 | -10.3% | -10.4% | 10µM* | 0.0% | . | .
O=C(Nc1ccc(F)cc1)Nc1cc(OCC(F)(F)F)cc(OCC(F)(F)F)c1 | 4.0% | 9.8% | -20.7% | 9.2% | ? | 10µM*
CC(NC(=O)c1ccco1)c1nnc2n1CCN(Cc1ccc(N3CCCC3)cc1)CC2 (stereo not given) | . | . | . | . | 1.4% | -3.1%
Clc1ccccc1N1CCN(c2ncnc3nc[nH]c23)CC1 | ? | 8.3% | 8.91µM* | -13.8% | -14.0% | -4.9%
S=c1[nH]nc(-c2ccccc2)n1/N=C/C=C/c1ccco1 | -13.0% | 45.4% | -55.6% | ? | -5.9% | i
CCCN1C(=O)/C(=C/c2ccc(N3CCOCC3)cc2)NC1=S | -1.6% | 21.1% | -10.9% | 7.9% | . | .
CN(C)S(=O)(=O)c1ccc(N2CCN(S(=O)(=O)c3ccc(F)cc3)CC2)c(Cl)c1 | -7.5% | -0.5% | 2.0% | -2.9% | 10µM* | 10µM*
O=C(CCCOC(=O)c1ccc(O)cc1O)c1ccccc1 | 4.3% | -8.4% | -20.6% | -2.7% | . | .
O=C(OCCCOc1ccc(F)cc1)c1ccc(O)cc1O | -6.4% | 11.4% | 3.16µM* | -11.0% | -26.8% | -18.5%
COc1cc(OC)c(/C=C/c2nccc3ccccc23)c(OC)c1 | . | . | . | . | -20.7% | -26.2%
COc1ccc(/C=N/Nc2nc(-c3ccc(C)cc3)c(NC(C)=O)s2)cc1 | -9.9% | 41.4% | -26.3% | 11.1% | -18.4% | 10µM*
Cc1ccc2c(c1)NC(=O)C(CC(=O)Nc1cc(Cl)ccc1C)O2 (stereo not given) | 23.1% | . | . | . | -15.9% | -14.6%
OC1CCN(Cc2ccc3c(c2)CN(Cc2ccc(Oc4ncccn4)cc2)CCO3)CC1 | . | . | . | . | -16.3% | i
COc1ccc(C(=O)N2CCOc3ccc(CN4CCN(c5ccccn5)CC4)cc3C2)o1 | . | . | . | . | -2.8% | -6.7%
CCOC(=O)N1CCN(C(=O)CSc2nnc(-c3ccc(C)c(C)c3)o2)CC1 | ? | -0.5% | 13.1% | 1.5% | ? | 10µM*
Cc1cc(Cl)ccc1OCC(=O)Nc1nc(-c2cccnc2)cs1 | 8.8% | -4.1% | -19.3% | 0.6% | . | .
O=C(CCS(=O)(=O)c1ccccc1)Nc1nc(-c2ccc(F)cc2)cs1 | 1.9% | 3.0% | -53.8% | 1.7% | ? | 12.6µM*
c1ccc(OCCN2CCOCC2)cc1 | ? | 14.1µM* | -13.0% | 3.4% | . | .
CCN1CCCC1CNC(=O)c1cnn(-c2ncc(C)c(-c3ccc(F)cc3)n2)c1C(C)C (stereo not given) | . | . | . | . | -2.9% | -10.7%
CO[C@H]1C=CO[C@@]2(C)Oc3c(C)c(O)c4c(O)c(c5c(nc6cc(C)ccn65)c4c3C2=O)NC(=O)/C(C)=C\C=C[C@H](C)[C@H](O)[C@@H](C)[C@@H](O)[C@@H](C)[C@H](OC(C)=O)[C@@H]1C | . | . | . | . | -26.8% | -5.5%
Cn1c(=O)c2c(-c3ccccc3)n(-c3cccc(C#N)c3)cc2n(C)c1=O | -3.2% | . | . | . | -14.9% | -10.2%
COc1ccc2cc(CNCc3ccccc3Cl)c(N3CCCC(CO)C3)nc2c1 (stereo not given) | . | . | . | . | 7.9% | -6.4%
SMILES | AmpC inh detg | AMA1-RON2 inh | AmpC no deterg | SARS PLpro yeast | VACV Venus inh | VACV mCherry inh
CN=c1c([N+](=O)[O-])nn(-c2ccc3c(c2)OCCO3)n1O | -0.1% | 0.9% | 11.4% | -4.1% | ? | 12.6µM*
CCn1c(-c2ccccc2F)nc2cc(NC(C)=O)cc(C(=O)NC(c3ccccn3)C(F)(F)F)c21 (stereo not given) | . | . | . | . | -28.8% | i
COc1ccccc1C1CN(Cc2cccc(C)n2)Cc2ccccc2O1 (stereo not given) | . | . | . | . | -6.5% | -19.4%
Cc1cc(Cl)ccc1OCC(=O)Nc1nc(-c2cccs2)cs1 | 1.4% | -24.1% | 17.8µM* | -12.5% | -5.6% | i
Nc1ccc(Oc2cccc(Oc3ccc(N)cc3)c2)cc1 | 10.3% | 31.6µM* | -10.7% | -7.1% | -2.7% | -21.2%
O=C(NN1C(=O)/C(=C/C=C/c2ccco2)SC1=S)c1ccncc1 | ? | 5.62µM* | -33.0% | 0.7% | 18.2% | -10.0%
CC(Oc1ccc(Br)cc1)C(=O)Nc1nc(-c2ccccn2)cs1 (stereo not given) | 6.6% | 28.8% | 272.6% | -2.1% | ? | 12.6µM*
O=C(CCl)N1N=C(c2ccco2)CC1c1cccs1 (stereo not given) | -8.7% | 35.7% | -20.3% | 15.8% | ? | 8.91µM*
O=C1N[C@@H](Cc2ccccc2)COC(=O)[C@@H](Cc2ccc(F)cc2)CC/C=C/C[C@@H]1CC(=O)N(CCO)Cc1ccccc1 | . | 4.9% | 201.3% | -1.0% | ? | 10µM*
Cc1ccccc1-c1ccc2n1Cc1cnnn1-c1ccccc1-2 | . | 25.1µM* | . | . | -24.4% | -7.3%
O=S(=O)(CCc1nnc(-c2ccccc2)o1)c1ccc2ccccc2c1 | -11.6% | 7.8% | -15.0% | 5.7% | 2.82µM* | .
O=c1oc2c3c4c(cc2s1)CCCN4CCC3 | -11.6% | 14.1µM* | -22.2% | -35.5% | . | .
O=C(c1cc([N+](=O)[O-])ccc1N1CCOCC1)N1CCN(c2ccccc2)CC1 | 6.3% | . | 95.5% | -0.1% | . | .
COc1ccccc1CNC(=O)c1cnn(-c2nccc(-c3cccs3)n2)c1C | . | . | . | . | -12.9% | -8.6%
CCCc1nc2cccnc2n1C1CCN(C(=O)Cn2nccc2C)CC1 | . | . | . | . | -9.1% | -10.4%
Clc1ccc(-c2cnnc(-c3ccccn3)n2)cc1 | . | 10µM* | 2.7% | 2.0% | ? | ?
N/C(COc1cccc(Cl)c1)=N\O | -10.0% | 9.4% | -15.8% | -3.7% | -8.5% | -2.9%
Cc1ccc(NC2=C(N3CCOCC3)C(=O)c3ccccc3C2=O)cc1 | 7.6% | 23.8µM* | -16.3% | -20.4% | -28.0% | -10.9%
